Fold shift data for one compound are collected here from PubChem BioAssay AID623891 (Vanderbilt Specialized Chemistry Center, 2012).

This assay addresses Metabotropic glutamate receptor 6 (Homo sapiens) (UniProt O15303). The experiment in a line: off-target activity at human mGlu6, profiling panel, selectivity assay for mGlu4 lead optimization, cell-based, thallium flux (AID 623891). The settings on record: mGlu6 cells, glutamate CRC fold shift, at 10 µM.

Each structure is given as a SMILES string. Calls of active or inactive are those of the source.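 The calls were made as follows: active = fold shift of 2 or more as potentiator, or 0.5 or less as blocker, so actives lie on both sides; inactive = fold shift between 0.5 and 2.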

Sequence of Metabotropic glutamate receptor 6 (Homo sapiens) (O15303 whole entry, looked up): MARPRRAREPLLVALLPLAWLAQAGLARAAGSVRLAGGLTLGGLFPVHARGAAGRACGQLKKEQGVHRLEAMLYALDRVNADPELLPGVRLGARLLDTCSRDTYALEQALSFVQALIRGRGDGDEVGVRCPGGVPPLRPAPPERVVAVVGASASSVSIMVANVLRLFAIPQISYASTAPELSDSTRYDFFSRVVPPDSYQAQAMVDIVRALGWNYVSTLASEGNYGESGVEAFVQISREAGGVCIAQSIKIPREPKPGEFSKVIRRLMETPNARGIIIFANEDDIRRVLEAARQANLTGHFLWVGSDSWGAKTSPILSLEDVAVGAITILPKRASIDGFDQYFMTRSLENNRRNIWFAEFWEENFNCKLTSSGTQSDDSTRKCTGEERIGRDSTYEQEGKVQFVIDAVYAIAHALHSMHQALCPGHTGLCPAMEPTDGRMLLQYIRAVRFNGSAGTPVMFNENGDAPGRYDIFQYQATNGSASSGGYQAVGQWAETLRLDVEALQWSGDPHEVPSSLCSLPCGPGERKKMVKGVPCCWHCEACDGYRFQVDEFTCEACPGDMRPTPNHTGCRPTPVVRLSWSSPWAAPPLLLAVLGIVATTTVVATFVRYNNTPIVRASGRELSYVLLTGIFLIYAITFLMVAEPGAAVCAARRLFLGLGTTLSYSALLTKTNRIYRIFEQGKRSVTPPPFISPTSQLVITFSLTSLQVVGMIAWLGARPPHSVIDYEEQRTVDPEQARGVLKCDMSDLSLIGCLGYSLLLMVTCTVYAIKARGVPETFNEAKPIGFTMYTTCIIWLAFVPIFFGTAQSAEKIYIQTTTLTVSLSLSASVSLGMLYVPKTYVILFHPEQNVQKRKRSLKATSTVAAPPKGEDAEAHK

Take `O=C(Nc1cccc(Cl)c1)c1ccccn1`: the fold shift was 4.27 (active).
